Shown are actives, neighbours in structure and some others; about 22% of the full set was active somewhere.
CYP2C19 inhib: blocks human cytochrome P450 2C19 | P33261 | inhibition, % at 5 µM | hit rate 21% among 96,000 | CYP2C19 Supersomes, luciferin-H EGE luminescence, 30 min | AID 778;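 active = CYP2C19 inhibition above a set limit at 5 µM in the primary screen, cut at about 50% in these data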;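 note: plate controls were negative control wells for no effect and 2.5 mM tranylcypromine positive control for full effect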
Target sequence (P33261 whole entry, looked up): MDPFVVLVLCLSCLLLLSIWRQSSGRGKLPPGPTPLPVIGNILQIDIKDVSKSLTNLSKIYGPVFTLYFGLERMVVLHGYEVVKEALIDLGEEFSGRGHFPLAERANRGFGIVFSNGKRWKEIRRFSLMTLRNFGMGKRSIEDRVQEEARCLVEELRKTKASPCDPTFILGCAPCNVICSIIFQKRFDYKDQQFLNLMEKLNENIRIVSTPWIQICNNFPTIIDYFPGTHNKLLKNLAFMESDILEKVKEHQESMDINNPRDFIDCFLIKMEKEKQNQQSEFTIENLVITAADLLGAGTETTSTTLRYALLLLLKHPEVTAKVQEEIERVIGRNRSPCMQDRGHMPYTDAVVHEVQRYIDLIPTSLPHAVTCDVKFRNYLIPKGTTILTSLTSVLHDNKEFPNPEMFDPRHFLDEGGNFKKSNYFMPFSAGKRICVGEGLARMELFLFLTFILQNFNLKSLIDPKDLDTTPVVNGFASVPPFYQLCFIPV
CYP2C9 act: CYP2C9 (human) activation; P11712; recombinant CYP2C9, luciferin-H conversion, luminescence; hits give high values; factor 1 = untreated enzyme, 0 = blocked; activation factor at 5 µM; hit rate 1.4% among 96,000;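 active = activation factor of 2 or more for CYP2C9 at a 5 µM dose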;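 note: 0 = sulfaphenazole-blocked wells and 1 = vehicle-only wells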
Measles CPE: protection of cells from measles virus. hit rate 1.5% among 140,000. Measles virus-infected cells, CPE protection, absorbance. AID 841. protection (pct of control), % at 4 µM; in the data active = protection mostly above about 24%, no sharp cut-off; inactive = mostly below about 26%
CYP2C19 act: activators of human cytochrome P450 2C19; activation factor at 5 µM; 96,000 tested, under 10 active; recombinant CYP2C19, luciferin-H EGE luminescence; hits give high values; 0 = fully inhibited enzyme, 1 = untreated enzyme;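 active = activation factor of at least 2 at 5 µM in the primary screen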;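 note: 0 = wells with 2.5 mM tranylcypromine and 1 = vehicle-only wells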
CYP2C9 inh: human CYP2C9 inhibition | P11712 | CYP2C9 Supersomes, luciferin-H conversion, luminescence | inhibition, % at 5 µM | hit rate 20% among 96,000;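 active = blocking of liver enzyme CYP2C9 beyond about 50% at 5 µM, limit read from the data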
Numbers without * were called inactive; x = not tested or not shown.

SMILES	CYP2C19 inhib	CYP2C9 act	Measles CPE	CYP2C19 act	CYP2C9 inh
Cc1ccc(NC(=O)CCC(=O)c2cccs2)cc1	82*	0.6	16	0.2	41
O=C1c2ccccc2C(=O)N1Cc1nc2ccccc2c(=O)n1CCCn1ccnc1	88*	0.1	5	0.1	92*
CCc1c(C)nc2ncnn2c1N1CCCC(C(=O)Nc2cc(F)ccc2C)C1 (configuration not stated)	23	0.2	7	0.8	85*
NC(=O)CC[C@@H]1NC(=O)[C@H](Cc2ccccc2)NC(=O)[C@H](Cc2ccc(O)cc2)NC(=O)[C@@H](N)CSSC[C@@H](C(=O)N2CCC[C@H]2C(=O)N[C@@H](CCCN=C(N)N)C(=O)NCC(N)=O)NC(=O)[C@H](CC(N)=O)NC1=O	x	x	3	x	x
Cc1c(NC(=O)CSc2nnc3sc4ccccc4n23)c(=O)n(-c2ccccc2)n1C	2	0.8	2	1	22
CCOc1ccc(OCC)c(S(=O)(=O)N2CCCCC2C)c1 (configuration not stated)	89*	0.5	7	0.1	53*
O=C(Nc1ccc(N2CCN(C(=O)c3ccco3)CC2)cc1)c1cccs1	7	0.8	4	0.9	22
CCS(=O)(=O)c1ccc(O)c(N2C(=O)C3C4C=CC(C4)C3C2=O)c1 (configuration not stated)	-3	1	22	1	-4
CC1=CCC(C(=O)O)(C(=O)N/N=C/c2cccs2)C(c2ccc([N+](=O)[O-])cc2)C1 (configuration not stated)	2	0.8	5	1	20
Cc1nn2c(-c3ccc(Cl)cc3)nnc2s1	56*	0.9	3	0.4	6
Cc1ccc(S(=O)(=O)c2ccc(Cl)cc2)cc1S(=O)(=O)N1CCOCC1	79*	0.3	1	0.2	69*
Cc1ccc(C)c(NS(=O)(=O)c2cc(C(=O)Nc3ccccc3-c3ccccc3)ccc2Cl)c1	79*	0.3	2	0.2	70*
CCN(Cc1ccccc1)C(c1cccc(C#N)c1)c1nnnn1C(C)(C)C (configuration not stated)	72*	0.1	7	0.3	91*
CCSC1=C(C#N)C(c2ccc(C)s2)CC(=O)N1 (configuration not stated)	69*	0.5	x	0.3	52*
COc1ccc(NC(=O)C2CC(=O)OC2(C)C)cc1 (configuration not stated)	10	1.1	21	0.9	-11
COc1cccc(NC(=O)CSCC(=O)O)c1	12	0.9	0	0.9	12
O=C1NC(c2ccccc2)=NC1(NS(=O)(=O)c1ccccc1)C(F)(F)F (configuration not stated)	2	0.9	41*	1	10
Cc1cc(NC(c2cccnc2)c2c(C)[nH]c3ccccc23)no1 (configuration not stated)	62*	1	8	0.4	4
Cc1cc(C)n(Cc2ccc(Cl)cc2Cl)c(=O)c1S(=O)(=O)c1ccccc1	44	0.1	3	0.6	92*
N#Cc1c(NC(=O)CSc2nc(N)cc(=O)[nH]2)sc2c1CCCCCC2	58*	0.7	16	0.4	30
CCOC(=O)c1c(C)[nH]c(C(=O)CSc2nnc(CC(C)c3ccccc3)o2)c1C (configuration not stated)	32	0.3	13	0.7	71*
O=C(c1cccs1)N(Cc1ccco1)c1nc(-c2ccc(F)cc2)cs1	x	x	19	x	x
O=C(CSc1nnc(-c2cccnc2)n1-c1ccccc1)NCc1ccc2c(c1)OCO2	-2	0.8	24	1	18
O=C(NC(NC(=S)Nc1ccccc1Cl)C(Cl)(Cl)Cl)c1cccc(Cl)c1 (configuration not stated)	x	x	11	x	x
CCOC(=O)Cn1c(S(=O)(=O)Cc2ccc(Cl)cc2)nc(-c2ccccc2)c1-c1ccccc1	48	0.5	6	0.5	50*
SMILES	CYP2C19 inhib	CYP2C9 act	Measles CPE	CYP2C19 act	CYP2C9 inh
CCCCCCCCOC(=O)CCn1[nH]c(=O)c2ccccc2c1=O	61*	0.3	6	0.4	66*
CCCc1n[nH]c2c1/C(=N\O)CCC2	4	1	8	1	-4
COc1cccc(CNC(=O)C2=C(C)C(=O)OC23CCC(C)CC3)c1 (configuration not stated)	91*	0.7	2	0.1	25
CCCCNC(=O)Nc1ccccn1	16	0.7	2	0.8	30
Cc1cc(OCC(=O)N2CCCCCC2)ccc1[N+](=O)[O-]	x	x	12	x	x
COc1ccc(Cn2c(C)c(C)c(C#N)c2NC(=O)Nc2cccc(Cl)c2)cc1	3	0.8	3	1	19
COCCOC(=O)N/C=C\c1nc2ccccc2c(=O)[nH]1	x	x	4	x	x
Cc1ccc(C(=O)Nc2nc(-c3ccc([N+](=O)[O-])cc3)cs2)o1	x	x	6	x	x
O=C(COc1ccccc1Cl)N1CCN(c2ccc([N+](=O)[O-])c(N3CCCCC3)c2)CC1	59*	0.2	1	0.4	84*
CCC(=O)Nc1ccc(C(=O)OCc2ccccc2Cl)cc1	57*	1.6	6	0.4	-63
CCCc1[nH]nc2c1C(c1ccc(OC)cc1OC)C(C#N)=C(N)O2 (configuration not stated)	26	0.8	16	0.7	18
COc1ccc(Cl)cc1-n1c(C)cc(C=O)c1C	87*	0.4	26	0.1	60*
Cc1cccc(N2CCN(C(=O)c3ccc(CS(=O)(=O)c4ccccc4C)o3)CC2C)c1 (configuration not stated)	58*	0.2	6	0.4	84*
O=C(CN1CCN(c2ncccn2)CC1)Nc1ccccc1-n1cccc1	95*	0.2	13	0.1	79*
CC1CCN(S(=O)(=O)c2ccc3c(c2)c(=O)c(C(=O)NCc2ccccc2Cl)cn3C)CC1	x	x	17	x	x
CC(=O)c1cccc(-n2nnnc2SCC(=O)Nc2cccc(NC(=O)c3ccco3)c2)c1	82*	0.4	8	0.2	55*
Cc1cccnc1NC(=O)C1CCN(S(=O)(=O)c2cccs2)CC1	-6	0.9	7	1.1	11
CCn1cc(C(=O)NCCCOC)c(=O)c2cc(S(=O)(=O)N(C)C)ccc21	x	x	18	x	x
CCOc1ccc(S(=O)(=O)NCc2ccc(C)cc2)c2cccnc12	x	x	7	x	x
COC(=O)C1=C(C)N(c2cccc(C(C)=O)c2)C(=O)C1	9	1.1	22	0.9	-13
O=C(Cc1cn2ccsc2n1)Nc1ccccc1Oc1ccccc1	80*	0.3	23	0.2	70*
Cn1c(Cn2c(=O)sc3ccccc32)nnc1SCc1ccc(F)cc1	x	x	38	x	x
CCCCC(=O)Nc1ccc(NC(=S)NC(=O)c2cccs2)cc1OC	x	x	8	x	x
O=C(Cc1ccc(NS(=O)(=O)c2ccc(F)cc2)cc1)NCc1ccccc1	76*	0.1	8	0.2	94*
